A selection: hits, their analogues and other compounds. The true share with any hit is near 10%.
KinaseGlo FLuc – Counterscreen for Luciferase (Kinase-Glo TM) Inhibition. Kinase-Glo luciferase, ATP luminescence, 8 min. actives 0.28% (n = 200,000). AID 1379, 2008. Potency, µM (series often up to 38.3 µM), usual class: inhibitors; active = well fitted inhibition curve with a large enough effect; inconclusive = small, poorly fitted or top-dose-only effect; also: nearly all actives have a fitted effect of over 60% in size
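Substrate mix (final 50 mM imidazole pH 7.2, 50 mM KCl, 7 mM MgCl2, 10 uM ATP, 0.01% Tween 20, 0.05% BSA) plus pin-tool compound, then Kinase-Glo detection mix; 8 min ambient, luminescence read.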
LMNA splice mod – qHTS Assay for Modulators of Lamin A Splicing. actives 0.01% (n = 200,000). HeLa LMNA splicing GFP/RFP minigene ratio, 48 h. Potency, µM (highest dose often 46.1 µM), usual class: inhibitors. AID 1487, 2009; active = well fitted inhibition curve with a large enough effect in the signal ratio, with a control signal flat, not every such curve was filed as active; inconclusive = small, poorly fitted or top-dose-only effect, or effect the other way, or a change in a side signal; the % refers to the signal ratio
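Read-out is the ratio of GFP to DsRed2 object intensity, acquired by 488 nm laser-scanning cytometry on HeLa lamin A-EGFP minigene reporter cells. Compound incubation 48 hrs at 37 °C in Opti-MEM with 2% FBS; DMSO 0.5% final.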
ALDH1A1 inh – qHTS Assay for Inhibitors of Aldehyde Dehydrogenase 1 (ALDH1A1) | Potency, µM (titrated, usually from 75.3 µM), usual class: inhibitors | Purified ALDH1A1, NADH fluorescence, propionaldehyde substrate | AID 1030, 2008 | Aldehyde dehydrogenase 1A1 (Homo sapiens), P00352 | actives 7.3% (n = 220,000)
HPGD inh – qHTS Assay for Inhibitors of HPGD (15-Hydroxyprostaglandin Dehydrogenase). purified HPGD, NADH fluorescence kinetic, PGE2 substrate. Potency, µM, actives largely listed as inhibitors. 15-hydroxyprostaglandin dehydrogenase [NAD(+)] (Homo sapiens), P15428. actives 4.3% (n = 150,000). AID 894, 2007
Target sequence (P15428 whole entry, looked up): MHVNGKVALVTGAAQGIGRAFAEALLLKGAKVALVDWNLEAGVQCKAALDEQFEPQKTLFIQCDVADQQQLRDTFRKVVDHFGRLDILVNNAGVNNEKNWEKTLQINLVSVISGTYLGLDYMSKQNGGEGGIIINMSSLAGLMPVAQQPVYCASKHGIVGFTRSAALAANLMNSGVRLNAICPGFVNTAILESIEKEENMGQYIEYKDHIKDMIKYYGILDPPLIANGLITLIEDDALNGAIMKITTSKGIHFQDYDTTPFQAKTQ
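20 nM HPGD preincubated 15 min at room temperature with compound in 50 mM Tris-HCl pH 8, 0.01% Tween 20. Started with 1 mM NAD+ and 30 uM prostaglandin E2; NADH fluorescence (360/450 nm) read 5 times over 30-s intervals, last minus first.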
PNC inhibitor – High Content Assay for Compounds that inhibit the Assembly of the Perinucleolar Compartment; activity change (PNC), negative = inhibition, % at 10 µM; AID 2417, 2010; actives 3.1% (n = 140,000); PC3M PTB-GFP, PNC prevalence imaging, 16 h; active compounds read low;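 active = readout at or below -70, meaning at least 70% loss of cells showing the perinucleolar compartment, a nuclear body marking cancer cells; inconclusive = readout between -30 and a set limit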
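Compounds are pinned in duplicate onto adhered PC3M cells stably expressing GFP-tagged PTB and incubated 16 h at 37 C. Cells are then fixed, nuclei stained with Hoechst, and PNC-positive cells counted.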
Hits are given with their value; [ ] = dose if it differs, or a comment. Unless noted, calls follow the shape of the dose curve; as a rule, active = well fitted inhibition curve with a large enough effect (not every such curve was filed as active); inconclusive = small, poorly fitted or top-dose-only effect, or another doubt; inactive = no such curve, though single readings can be large or run the other way.

For COc1ccc(NC(=O)c2c(C(F)(F)F)nn(C)c2SCc2ccccc2)cc1 the results were KinaseGlo FLuc inactive, LMNA splice mod inactive, ALDH1A1 inh 8.9µM, HPGD inh inactive and PNC inhibitor inactive.
Screening N#CCCCN1C(=O)C(O)(CC(=O)c2ccc3c(c2)OCCO3)c2ccccc21 (stereo not drawn) returned KinaseGlo FLuc inactive, LMNA splice mod inactive, ALDH1A1 inh inconclusive, HPGD inh inactive and PNC inhibitor inactive.
`O=C(/C=C/c1ccco1)N1CCCC(c2ccccc2)C1` (stereo not drawn) gave KinaseGlo FLuc inactive, LMNA splice mod inconclusive and ALDH1A1 inh 10µM.
Screening COC(=O)c1cccc(NC(=S)NCc2ccc(Cl)cc2)c1 returned KinaseGlo FLuc inactive, LMNA splice mod inactive, ALDH1A1 inh inactive, HPGD inh inactive and PNC inhibitor inactive.
`Cc1cc(N=Cc2c(O)ccc3cc(Br)ccc23)no1` gave KinaseGlo FLuc inactive, LMNA splice mod inconclusive, ALDH1A1 inh 1.8µM, HPGD inh 10µM and PNC inhibitor inactive.
N=C1S/C(=C\c2ccccc2F)C(=O)N1c1ccc(F)cc1 was read as KinaseGlo FLuc inactive, LMNA splice mod inactive, ALDH1A1 inh inactive, HPGD inh inactive and PNC inhibitor inactive.
`COCCCNC(=S)NNC(=S)Nc1ccc(F)cc1F` gave KinaseGlo FLuc inactive, LMNA splice mod inactive, ALDH1A1 inh 7.9µM, HPGD inh inconclusive and PNC inhibitor inactive.
For Cc1cc(NC(=O)c2c(-c3ccccc3Cl)noc2C)no1 the results were KinaseGlo FLuc inactive, LMNA splice mod inactive, ALDH1A1 inh inactive, HPGD inh inactive and PNC inhibitor inactive.
For Cc1nnc(SCCn2c(N3CCN(C)CC3)nc3c2c(=O)[nH]c(=O)n3C)s1 the results were KinaseGlo FLuc inactive, LMNA splice mod inactive, ALDH1A1 inh inactive, HPGD inh inactive and PNC inhibitor inactive.
Screening C#C[C@@]1(O)CC[C@@H]2[C@@H]3CCC4=CC(=O)CC[C@@H]4[C@H]3CC[C@]21C returned KinaseGlo FLuc inactive, LMNA splice mod inconclusive, ALDH1A1 inh inactive and HPGD inh inactive.
CN(C)c1ccc(C=NCC2COc3ccccc3O2)cc1 (stereo not drawn) was read as KinaseGlo FLuc inactive, LMNA splice mod inactive and ALDH1A1 inh 0.56µM.
Screening CCN(CC)S(=O)(=O)c1ccc(NC(=O)c2c(C)oc3ncnc(N4CCOCC4)c23)cc1 returned LMNA splice mod inactive.
Screening Cc1c(Cl)ccc2c1NC(=O)C21NC(CCC(N)=O)[C@H]2C(=O)N(c3ccc(Cl)cc3)C(=O)[C@H]21 (stereo partly drawn) returned KinaseGlo FLuc inactive, LMNA splice mod inactive, ALDH1A1 inh 8.9µM, HPGD inh inactive and PNC inhibitor inactive.
`O=S(=O)(c1ccccc1)N1CCC2(CCN(c3cccc(-c4ccccc4)c3)CC2)CC1` gave KinaseGlo FLuc inactive, ALDH1A1 inh inconclusive and HPGD inh inconclusive.
CC#CCN1c2ccccc2[C@]23C[C@@H](C(=O)OC)N(S(=O)(=O)c4ccc(Br)cc4)C2=NC(C(=O)OC)=C(C(=O)OC)[C@H]13 was read as KinaseGlo FLuc inactive[7.66 µM], LMNA splice mod inactive[9.22 µM], ALDH1A1 inh inactive[13.5 µM] and HPGD inh inactive.
Screening CCOc1ccccc1CNC(=O)C1CCCN(c2ncnc3onc(-c4ccc(F)cc4)c23)C1 (stereo not drawn) returned LMNA splice mod inactive.
CCC(C)NC(=O)COc1ccc(S(=O)(=O)N2CCOCC2)cc1 (stereo not drawn) was read as KinaseGlo FLuc inactive, LMNA splice mod inactive, ALDH1A1 inh 5.01µM, HPGD inh inactive and PNC inhibitor inactive.
For Cc1noc(C)c1S(=O)(=O)Nc1ccc(C(=O)N2CCCCC2)cc1 the results were KinaseGlo FLuc inactive, LMNA splice mod inactive, ALDH1A1 inh inactive, HPGD inh 32µM and PNC inhibitor inactive.
COc1ccc(S(=O)(=O)N2CCN(CC(=O)Nc3ccc(C)c(F)c3)CC2)cc1 was read as KinaseGlo FLuc inactive, LMNA splice mod inactive, ALDH1A1 inh 10µM, HPGD inh inactive and PNC inhibitor inactive.
`CC(=O)OC[C@@H]1O[C@H](C/C=N\O[C@@H](C)c2cn([C@H]3COC[C@H]3O)nn2)C=C[C@@H]1OC(C)=O` gave ALDH1A1 inh inactive[13.5 µM].
For O=C(Oc1ccccc1)N1CCC2(CCCN(c3ncccn3)C2)CC1 the results were KinaseGlo FLuc inactive, ALDH1A1 inh inactive and HPGD inh inconclusive.
`COc1ccc(OC)c(Nc2ccc(C(=O)O)cc2[N+](=O)[O-])c1` gave KinaseGlo FLuc inactive, LMNA splice mod inactive, ALDH1A1 inh inactive, HPGD inh 16µM and PNC inhibitor inactive.
`O=C(CN1CCN(CC(=O)Nc2ccccc2F)CC1)Nc1ccc2c(c1)OCCO2` gave KinaseGlo FLuc inactive and ALDH1A1 inh 28µM.
Screening CC(=O)N1CCN(c2ccc(NC(=O)c3ccc(N4CCCC4)c([N+](=O)[O-])c3)cc2Cl)CC1 returned KinaseGlo FLuc inactive, LMNA splice mod inactive, ALDH1A1 inh 7.9µM, HPGD inh inactive and PNC inhibitor inconclusive.
For CC(C)(C)NC(=O)C(c1cccnc1)N(C(=O)c1ccc(Cl)nc1)C1CCCC1 (stereo not drawn) the results were KinaseGlo FLuc inactive and ALDH1A1 inh 5.6µM.
Screening O=S(=O)(Nc1ccc(-c2csc(-c3ccccc3)n2)cc1)c1ccccc1 returned KinaseGlo FLuc inactive, LMNA splice mod inconclusive, ALDH1A1 inh inactive, HPGD inh inactive and PNC inhibitor inactive.
Screening CCCCc1ccc(NC(=S)Nc2ccc(Nc3ccc(OC)cc3)cc2)cc1 returned KinaseGlo FLuc inactive, LMNA splice mod inconclusive, ALDH1A1 inh 7.1µM, HPGD inh inconclusive and PNC inhibitor inactive.
Screening CN1C(=O)c2cccc3c(S(=O)(=O)NCc4ccco4)ccc1c23 returned KinaseGlo FLuc inactive, LMNA splice mod inconclusive, ALDH1A1 inh 14µM, HPGD inh inactive and PNC inhibitor inactive.
For O=C(Nc1ccc(NC(=S)NC(=O)c2ccccc2F)cc1)c1cccs1 the results were KinaseGlo FLuc inactive, LMNA splice mod inconclusive and ALDH1A1 inh inconclusive.
For O=C(CNc1ccc2ccccc2c1)N/N=C/c1cc2ccccc2nc1Cl the results were KinaseGlo FLuc inactive, LMNA splice mod inconclusive, ALDH1A1 inh 22µM, HPGD inh inactive and PNC inhibitor inactive.
O=C(NCC1COc2ccccc2O1)C1CCCN(S(=O)(=O)c2cccc3nsnc23)C1 (stereo not drawn) was read as KinaseGlo FLuc inactive, LMNA splice mod inactive[0.0737 µM], ALDH1A1 inh inactive, HPGD inh inactive and PNC inhibitor inactive.
CC(=O)c1ccc(N2CCCCC2)c(F)c1 was read as KinaseGlo FLuc inactive and ALDH1A1 inh inactive.

Source: PubChem BioAssay (National Center for Advancing Translational Sciences (NCATS))
